# Laboratory results: the supplement of paper PMC4022240
# ± gives the standard deviation.
# Tests used:
# Assay in all cases: peptide microarray binding signal (635 nm), min-max normalized on array (fraction of array maximum); higher = stronger binding
# [1] = molecular target: T1, HaloTag-ATRX ADD domain (163-292)
# T1 chain: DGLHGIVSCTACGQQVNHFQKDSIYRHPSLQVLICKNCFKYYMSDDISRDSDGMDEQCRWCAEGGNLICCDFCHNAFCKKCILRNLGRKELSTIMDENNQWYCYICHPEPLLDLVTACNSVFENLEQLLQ
# In short: (§1)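 Arrays carried histone 13-mer peptide–cellulose conjugates printed in triplicate on nitrocellulose alongside a Cy3 tracer. After overnight blocking at 4°C, they were incubated for 1 h at 4°C with biotin-labelled HaloTag reader fusions (10 nM to 1 μM) plus streptavidin-Alexa Fluor 647, or with rabbit histone antibodies (1:10,000 to 1:2,000) plus anti-rabbit Alexa 647. Scanning on an Axon GenePix 4000B used 635 nm for signal and 532 nm for misprints. The binding signal reported is each triplicate's mean spot intensity after per-library min-max scaling.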
# [2] = molecular target: HaloTag-ING2 PHD (mouse Ing2 200-280)
# In short: as §1
# [3] = molecular target: anti-H3K4me3 antibody ab8580
# In short: as §1
# [4] = molecular target: anti-H3K9me3 antibody ab8898
# In short: as §1
# [5] = peptide region: H3 30-42, peptide modifications: H3K36me1, binder concentration: 1:2,000 dilution
# [6] = peptide region: H3 30-42, peptide modifications: H3K36me1, binder concentration: 1:10,000 dilution
# [7] = peptide region: H3 20-32, peptide modifications: H3T22ph H3K23me1, binder concentration: 1:2,000 dilution
# [8] = peptide region: H3 20-32, peptide modifications: H3T22ph H3K23me1, binder concentration: 1:10,000 dilution
# [9] = peptide region: H3 30-42, peptide modifications: H3K36ac H3K37me1, binder concentration: 1:2,000 dilution
# [10] = peptide region: H3 30-42, peptide modifications: H3K36ac H3K37me1, binder concentration: 1:10,000 dilution
# [11] = peptide region: H3 30-42, peptide modifications: H3K36me1 H3K37ac, binder concentration: 1:2,000 dilution
# [12] = peptide region: H3 30-42, peptide modifications: H3K36me1 H3K37ac, binder concentration: 1:10,000 dilution
# [13] = peptide region: H3 20-32, peptide modifications: H3T22ph H3K23me3, binder concentration: 1:2,000 dilution
# [14] = peptide region: H3 20-32, peptide modifications: H3T22ph H3K23me3, binder concentration: 1:10,000 dilution
# [15] = peptide region: H3 30-42, peptide modifications: H3K36ac H3K37ac, binder concentration: 1:2,000 dilution
# [16] = peptide region: H3 30-42, peptide modifications: H3K36ac H3K37ac, binder concentration: 1:10,000 dilution
# [17] = peptide region: H3 20-32, peptide modifications: H3T22ph H3K23me2, binder concentration: 1:2,000 dilution
# [18] = peptide region: H3 20-32, peptide modifications: H3T22ph H3K23me2, binder concentration: 1:10,000 dilution
# [19] = peptide region: H3 20-32, peptide modifications: H3T22ph, binder concentration: 1:2,000 dilution
# [20] = peptide region: H3 20-32, peptide modifications: H3T22ph, binder concentration: 1:10,000 dilution
# [21] = peptide region: H3 30-42, peptide modifications: H3K36ac H3K37me2, binder concentration: 1:2,000 dilution
# [22] = peptide region: H3 30-42, peptide modifications: H3K36ac H3K37me2, binder concentration: 1:10,000 dilution
# [23] = peptide region: H3 30-42, peptide modifications: H3K36ac, binder concentration: 1:2,000 dilution
# [24] = peptide region: H3 30-42, peptide modifications: H3K36ac, binder concentration: 1:10,000 dilution
binder,measurement,setting,value
PATGGVKKPHRYR [H3 30-42 P A T G G V Kme K P H R Y R],peptide microarray binding signal,"[1]; peptide region: H3 30-42, peptide modifications: H3K36me1, binder concentration: 50 nM",0.0102 ± 0.00043
same,peptide microarray binding signal,"[1]; peptide region: H3 30-42, peptide modifications: H3K36me1, binder concentration: 500 nM",0.015 ± 0.0004
same,peptide microarray binding signal,"[2]; peptide region: H3 30-42, peptide modifications: H3K36me1, binder concentration: 10 nM",0.0184 ± 0.00087
same,peptide microarray binding signal,"[2]; peptide region: H3 30-42, peptide modifications: H3K36me1, binder concentration: 100 nM",0.0275 ± 0.0015
same,peptide microarray binding signal,[3]; [5],0.00478 ± 0.00043
same,peptide microarray binding signal,[3]; [6],0.00474 ± 0.00045
same,peptide microarray binding signal,[4]; [5],0.00237 ± 7.4e-05
same,peptide microarray binding signal,[4]; [6],0.00277 ± 4.8e-05
LATKAARKSAPAT [H3 20-32 L A Tph Kme A A R K S A P A T],peptide microarray binding signal,"[1]; peptide region: H3 20-32, peptide modifications: H3T22ph H3K23me1, binder concentration: 50 nM",0.012 ± 0.0014
same,peptide microarray binding signal,"[1]; peptide region: H3 20-32, peptide modifications: H3T22ph H3K23me1, binder concentration: 500 nM",0.0173 ± 0.0019
same,peptide microarray binding signal,"[2]; peptide region: H3 20-32, peptide modifications: H3T22ph H3K23me1, binder concentration: 10 nM",0.0223 ± 0.0014
same,peptide microarray binding signal,"[2]; peptide region: H3 20-32, peptide modifications: H3T22ph H3K23me1, binder concentration: 100 nM",0.0368 ± 0.0079
same,peptide microarray binding signal,[3]; [7],0.00793 ± 0.0012
same,peptide microarray binding signal,[3]; [8],0.0102 ± 0.0018
same,peptide microarray binding signal,[4]; [7],0.00538 ± 0.00068
same,peptide microarray binding signal,[4]; [8],0.003 ± 9.2e-05
PATGGVKKPHRYR [H3 30-42 P A T G G V Kac Kme P H R Y R],peptide microarray binding signal,"[1]; peptide region: H3 30-42, peptide modifications: H3K36ac H3K37me1, binder concentration: 50 nM",0.00235 ± 2.8e-05
same,peptide microarray binding signal,"[1]; peptide region: H3 30-42, peptide modifications: H3K36ac H3K37me1, binder concentration: 500 nM",0.00586 ± 0.00013
same,peptide microarray binding signal,"[2]; peptide region: H3 30-42, peptide modifications: H3K36ac H3K37me1, binder concentration: 10 nM",0.00418 ± 0.00019
same,peptide microarray binding signal,"[2]; peptide region: H3 30-42, peptide modifications: H3K36ac H3K37me1, binder concentration: 100 nM",0.0056 ± 0.00056
same,peptide microarray binding signal,[3]; [9],0.00253 ± 0.00052
same,peptide microarray binding signal,[3]; [10],0.00177 ± 5.8e-05
same,peptide microarray binding signal,[4]; [9],0.0165 ± 0.003
same,peptide microarray binding signal,[4]; [10],0.00265 ± 6.2e-05
PATGGVKKPHRYR [H3 30-42 P A T G G V Kme Kac P H R Y R],peptide microarray binding signal,"[1]; peptide region: H3 30-42, peptide modifications: H3K36me1 H3K37ac, binder concentration: 50 nM",0.00263 ± 0.00011
same,peptide microarray binding signal,"[1]; peptide region: H3 30-42, peptide modifications: H3K36me1 H3K37ac, binder concentration: 500 nM",0.0039 ± 5.6e-05
same,peptide microarray binding signal,"[2]; peptide region: H3 30-42, peptide modifications: H3K36me1 H3K37ac, binder concentration: 10 nM",0.00298 ± 3.3e-05
same,peptide microarray binding signal,"[2]; peptide region: H3 30-42, peptide modifications: H3K36me1 H3K37ac, binder concentration: 100 nM",0.00354 ± 8.3e-05
same,peptide microarray binding signal,[3]; [11],0.00145 ± 6.2e-05
same,peptide microarray binding signal,[3]; [12],0.00137 ± 5.4e-05
same,peptide microarray binding signal,[4]; [11],0.00163 ± 7.6e-05
same,peptide microarray binding signal,[4]; [12],0.00127 ± 2.5e-05
LATKAARKSAPAT [H3 20-32 L A Tph Kme3 A A R K S A P A T],peptide microarray binding signal,"[1]; peptide region: H3 20-32, peptide modifications: H3T22ph H3K23me3, binder concentration: 50 nM",0.00577 ± 0.00039
same,peptide microarray binding signal,"[1]; peptide region: H3 20-32, peptide modifications: H3T22ph H3K23me3, binder concentration: 500 nM",0.0105 ± 0.00049
same,peptide microarray binding signal,"[2]; peptide region: H3 20-32, peptide modifications: H3T22ph H3K23me3, binder concentration: 10 nM",0.0219 ± 0.0024
same,peptide microarray binding signal,"[2]; peptide region: H3 20-32, peptide modifications: H3T22ph H3K23me3, binder concentration: 100 nM",0.026 ± 0.0027
same,peptide microarray binding signal,[3]; [13],0.0775 ± 0.0084
same,peptide microarray binding signal,[3]; [14],0.0633 ± 0.0092
same,peptide microarray binding signal,[4]; [13],0.0523 ± 0.0034
same,peptide microarray binding signal,[4]; [14],0.0244 ± 0.0027
PATGGVKKPHRYR [H3 30-42 P A T G G V Kac Kac P H R Y R],peptide microarray binding signal,"[1]; peptide region: H3 30-42, peptide modifications: H3K36ac H3K37ac, binder concentration: 50 nM",0.00357 ± 6.3e-05
same,peptide microarray binding signal,"[1]; peptide region: H3 30-42, peptide modifications: H3K36ac H3K37ac, binder concentration: 500 nM",0.00462 ± 8.3e-05
same,peptide microarray binding signal,"[2]; peptide region: H3 30-42, peptide modifications: H3K36ac H3K37ac, binder concentration: 10 nM",0.00489 ± 0.00017
same,peptide microarray binding signal,"[2]; peptide region: H3 30-42, peptide modifications: H3K36ac H3K37ac, binder concentration: 100 nM",0.00539 ± 0.00019
same,peptide microarray binding signal,[3]; [15],0.00264 ± 0.00042
same,peptide microarray binding signal,[3]; [16],0.003024 ± 2.6e-05
same,peptide microarray binding signal,[4]; [15],0.00427 ± 0.00042
same,peptide microarray binding signal,[4]; [16],0.00271 ± 0.00018
LATKAARKSAPAT [H3 20-32 L A Tph Kme2 A A R K S A P A T],peptide microarray binding signal,"[1]; peptide region: H3 20-32, peptide modifications: H3T22ph H3K23me2, binder concentration: 50 nM",0.004921 ± 4.8e-05
same,peptide microarray binding signal,"[1]; peptide region: H3 20-32, peptide modifications: H3T22ph H3K23me2, binder concentration: 500 nM",0.00605 ± 0.00026
same,peptide microarray binding signal,"[2]; peptide region: H3 20-32, peptide modifications: H3T22ph H3K23me2, binder concentration: 10 nM",0.0107 ± 0.0003
same,peptide microarray binding signal,"[2]; peptide region: H3 20-32, peptide modifications: H3T22ph H3K23me2, binder concentration: 100 nM",0.00893 ± 0.00037
same,peptide microarray binding signal,[3]; [17],0.00359 ± 3.6e-05
same,peptide microarray binding signal,[3]; [18],0.00268 ± 0.00016
same,peptide microarray binding signal,[4]; [17],0.00201 ± 8.1e-05
same,peptide microarray binding signal,[4]; [18],0.00196 ± 1.8e-05
LATKAARKSAPAT [H3 20-32 L A Tph K A A R K S A P A T],peptide microarray binding signal,"[1]; peptide region: H3 20-32, peptide modifications: H3T22ph, binder concentration: 50 nM",0.00339 ± 3.7e-05
same,peptide microarray binding signal,"[1]; peptide region: H3 20-32, peptide modifications: H3T22ph, binder concentration: 500 nM",0.00638 ± 0.00025
same,peptide microarray binding signal,"[2]; peptide region: H3 20-32, peptide modifications: H3T22ph, binder concentration: 10 nM",0.0046 ± 6.2e-05
same,peptide microarray binding signal,"[2]; peptide region: H3 20-32, peptide modifications: H3T22ph, binder concentration: 100 nM",0.00772 ± 0.00064
same,peptide microarray binding signal,[3]; [19],0.001548 ± 1.2e-05
same,peptide microarray binding signal,[3]; [20],0.00194 ± 3.1e-05
same,peptide microarray binding signal,[4]; [19],0.00068 ± 2.1e-05
same,peptide microarray binding signal,[4]; [20],0.00115 ± 2e-05
PATGGVKKPHRYR [H3 30-42 P A T G G V Kac Kme2 P H R Y R],peptide microarray binding signal,"[1]; peptide region: H3 30-42, peptide modifications: H3K36ac H3K37me2, binder concentration: 50 nM",0.0026 ± 5.2e-05
same,peptide microarray binding signal,"[1]; peptide region: H3 30-42, peptide modifications: H3K36ac H3K37me2, binder concentration: 500 nM",0.00462 ± 0.00028
same,peptide microarray binding signal,"[2]; peptide region: H3 30-42, peptide modifications: H3K36ac H3K37me2, binder concentration: 10 nM",0.00269 ± 6.6e-05
same,peptide microarray binding signal,"[2]; peptide region: H3 30-42, peptide modifications: H3K36ac H3K37me2, binder concentration: 100 nM",0.00354 ± 8.3e-05
same,peptide microarray binding signal,[3]; [21],0.00125 ± 9e-05
same,peptide microarray binding signal,[3]; [22],0.00097 ± 2e-05
same,peptide microarray binding signal,[4]; [21],0.00166 ± 9.8e-05
same,peptide microarray binding signal,[4]; [22],0.00127 ± 0.0001
PATGGVKKPHRYR [H3 30-42 P A T G G V Kac K P H R Y R],peptide microarray binding signal,"[1]; peptide region: H3 30-42, peptide modifications: H3K36ac, binder concentration: 50 nM",0.0068 ± 0.00033
same,peptide microarray binding signal,"[1]; peptide region: H3 30-42, peptide modifications: H3K36ac, binder concentration: 500 nM",0.0116 ± 0.0019
same,peptide microarray binding signal,"[2]; peptide region: H3 30-42, peptide modifications: H3K36ac, binder concentration: 10 nM",0.0378 ± 0.0029
same,peptide microarray binding signal,"[2]; peptide region: H3 30-42, peptide modifications: H3K36ac, binder concentration: 100 nM",0.0552 ± 0.0035
same,peptide microarray binding signal,[3]; [23],0.0364 ± 0.0021
same,peptide microarray binding signal,[3]; [24],0.0246 ± 0.0028
same,peptide microarray binding signal,[4]; [23],0.025 ± 0.0016
same,peptide microarray binding signal,[4]; [24],0.00963 ± 0.00018
